Assay results published in the OligoGym collection.
Note: reference of the scale not given here.

What follows are sequences tested against FAM117A (assay: pooled miR-30 sensor sort-seq; sequence = guide strand). Settings: shRNA.
With AACTCGAACATTAACATTCTTC the sensor-assay potency score (higher = more potent) was -0.482.
Work on TGTAGCTATGATTAGGTCGAGG yielded a sensor-assay potency score (higher = more potent) of -1.12.
For TTCTTCAAACACACGCACTTTC, the sensor-assay potency score (higher = more potent) was -0.795.
In the case of TTTTCTAATCCATCCAGCCCTG, the sensor-assay potency score (higher = more potent) is reported as -0.672.
For TATACAAACTTCAAACAGCTGC, the sensor-assay potency score (higher = more potent) was -0.329.
TCACCTTCTAGCTCTTGCCAGG gave a sensor-assay potency score (higher = more potent) of -1.11.
Work on TACACACTGACTTTTCTGGGGC yielded a sensor-assay potency score (higher = more potent) of 0.0109.
In the case of TTAACATTCTTCAATTTTGTGT, the sensor-assay potency score (higher = more potent) is reported as -0.138.
With TTGAAATGGACTTTGTTCTTGT the sensor-assay potency score (higher = more potent) was 1.01.
Work on TTGTCATTGGTGCAGCAGGTGA yielded a sensor-assay potency score (higher = more potent) of -1.77.
With AAATAGAGTCTCTACATCGATA the sensor-assay potency score (higher = more potent) was -1.34.

These sequences were tested against FAM127A in the same assay as above. Settings: shRNA.
For ATCGCCGTCAAACGTCTCGGGA, the sensor-assay potency score (higher = more potent) was -1.14.
ATTGAGGAGGGGGCTCTCCTTC showed a sensor-assay potency score (higher = more potent) of -1.52.
Sequence TTCATCTCGGCCAGAAAGCCCC has a sensor-assay potency score (higher = more potent) of -0.891.
In the case of AAAGACTCGCTTCATCTCGGCC, the sensor-assay potency score (higher = more potent) is reported as -1.07.
Sequence ATCTCGGCCAGAAAGCCCCGGT has a sensor-assay potency score (higher = more potent) of -0.915.
For TCGGTATCGCCGTCAAACGTCT, the sensor-assay potency score (higher = more potent) was -1.19.
TCGCTGGAGAACGTGTTCTCGT gave a sensor-assay potency score (higher = more potent) of -1.32.
For TGTAGGAGCCCGTCTGCACGAT, the sensor-assay potency score (higher = more potent) was -1.04.
TATCGCCGTCAAACGTCTCGGG was tested, and the sensor-assay potency score (higher = more potent) was -0.476.
TCGCCGTCAAACGTCTCGGGAA gave a sensor-assay potency score (higher = more potent) of -1.08.
TCGGTCGGTATCGCCGTCAAAC was tested, and the sensor-assay potency score (higher = more potent) was -1.87.

The sequences below were run against FAM134A in the same assay as above. Settings: shRNA.
TATTTTTCAAGTCAACACCTGC gave a sensor-assay potency score (higher = more potent) of -0.352.
In the case of TTCAAGTCAACACCTGCACAGA, the sensor-assay potency score (higher = more potent) is reported as -0.356.
TTTCTTCACATCCACCACTGGG was tested, and the sensor-assay potency score (higher = more potent) was -0.774.
TTGGCTTCTGCCTTCATGCTGT was tested, and the sensor-assay potency score (higher = more potent) was 0.471.
TACACAGACTACAGTGACCTAA gave a sensor-assay potency score (higher = more potent) of -0.201.
For TACCAGAGAATGGATGTCGGGC, the sensor-assay potency score (higher = more potent) was -0.337.
Work on AACAGCAACACTCCTAGCCAGG yielded a sensor-assay potency score (higher = more potent) of -1.64.
With TTCTTCACATCCACCACTGGGG the sensor-assay potency score (higher = more potent) was -0.152.
TTCTTGGTCTGACTGTACCAGA showed a sensor-assay potency score (higher = more potent) of -0.779.
AAGAGTGTAACTACTGGCCTGA was tested, and the sensor-assay potency score (higher = more potent) was 0.464.
In the case of TGAATCTGGAAGGTGAGCCAGC, the sensor-assay potency score (higher = more potent) is reported as -0.0919.
Sequence TAAGAGTGTAACTACTGGCCTG has a sensor-assay potency score (higher = more potent) of -0.0872.

What follows are sequences tested against FAM151A in the same assay as above. Settings: shRNA.
In the case of TAGACTTGGTGGACAGCAGTGT, the sensor-assay potency score (higher = more potent) is reported as 0.813.
For TAGCCTGTAGTAGACTCGGGTC, the sensor-assay potency score (higher = more potent) was -0.281.
With TTCTACATTGACGTCAGCCTCC the sensor-assay potency score (higher = more potent) was -0.0868.
With TTCCTCTGTCAGCTGCCGCAGG the sensor-assay potency score (higher = more potent) was -0.626.
Work on TGTCATAGTAGACTTGGTGGAC yielded a sensor-assay potency score (higher = more potent) of 0.221.
In the case of ATGACCACCACAGACACACAGG, the sensor-assay potency score (higher = more potent) is reported as -1.21.
